Measurements taken from the supplement of paper PMC6555819.

Tested on: VDR:RXRa (NR concentration 270 nM, RXRa partner concentration 90 nM)
Assay: PBM binding z-score (relative to random genomic background probes); higher = stronger binding; sequences stand for … in GC…GCGATTGACAGCGTAGAATGAAGG
Description: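 Protein-binding microarray (Agilent 4x180K custom design, double-stranded 60-nt probes: 5' GC cap, 34-nt variable region, 24-nt constant primer region; full probe sequence given). Purified or IVT nuclear receptor:RXRα heterodimers (3:1 NR:RXRα, mostly 270:90 nM) or homodimers were incubated for 1 h in PBS with 2% milk and no ligand, then detected with Alexa488 antibodies. Fluorescence from o1-orientation probes (~5 replicates averaged) was converted to z-scores against 500 random hg19 background probes. Variable regions are seed direct-repeat (DR0–DR5) sites, all their single-nucleotide variants and half-site ablations.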

Row | Sequence | PBM binding z-score
1 | CCAGACAGGTGAGAAGGTAACTAAGCCTCGATTA | -0.0342
2 | TCTATAAGTTGAAGGGCAACCGACGAGTCCGTTT | 1.07
3 | CCTGGGAGGACAGAAGGTCAGAGCTGTCCGCTTT | 1.04
4 | CTCGAAAGGTCGGTTGAGGTGAGTGTACGGATAA | 2.42
5 | GCTGCTAGGTCAGGTTGGTCAGCTAGCGGGTACG | 0.267
6 | CGTCCAAGGTCAGAGGGGTCAGTGAATGCCGAGT | 7.48
7 | TCATATTGGTAAACAGGTGAAAGTCCGTAAGTTA | 1.08
8 | TAGCCTAGGTCATTGGGCCAGTATTGTACGCATC | 2.26
9 | TCATATAGGTAAAAGGTGAAAGTCGGTGTGGTAA | 1.82
10 | TCTTGTAGATCAAGCAGGTGAAGAAAGCCTGAGT | 0.0815
11 | CGAACTAGGTCAGAACAAGACAGTGAAGGATGAT | 0.215
12 | CCGACTGGGGCAAAGGATACCATACTCAGTACGA | -0.368
13 | CTAACGAGGGCATGAGTTGATAGCAAATGCCGAT | 1.4
14 | TGTCAAAGTTCAAAGATAACGTAAGTATCCACAC | 4.23
15 | CCATACGGGTCACGAGGTTATAGCACGACGAGCG | 5.02
16 | ATATCAAGGTGATCGTGAGGTCGTTGATACTAAC | 3.33
17 | ACAGCCAGGTGAGTGAAGGTAACTCAGCTGGACG | -0.635
18 | GCTATTAGTTGATAGGGCAACCGAATGATTCTCG | -0.195
19 | GCTTGTAGATCAAGGTTAAGAGAGACTAAGCTAA | -0.00778
20 | ACATGTAGGTTAGCTGGGGTCATTCAGACTAGGC | 6.43

Row | Sequence | PBM binding z-score
21 | AGTCAAAGTTCACTAGGTAACATAAGATTCAGCT | 4.14
22 | TAGCCTAGGTCATTCAGGGGCCAATATAGAAAGC | 3.77
23 | ATCTCTAGGTAACCTAGTTCAGTGAATGCCGAAC | 1.96
24 | CCTAGCACGCCAGGGTCACTCAAGCATTTCGCTT | 2.56
25 | CCTATTAGTTGATCATAAGGGCAACCGAAGCTCG | 0.485
26 | TAGCCTAGGTCATTCAGGGGCCAGTATAGAAAGC | 3.26
27 | CAAACTAGGTCAGCGGAAGGTCAAAGTCCGCATG | 5.07
28 | CAAACTAGGTCCAGGTCAAAGTCGGTTTGTGCCA | 3.06
29 | CGAATGAGGGCATGAGTTGATAGCAAATGCCGAT | 1.48
30 | ATACCAAGGTGATCGTGTGGTCGTTGATACTAAC | 0.0148
31 | CAAACTAGGTCACGAAAGGTCAAAGACGAATGAC | 6.91
32 | TCATATAGGTAAACGTGAAAGTCGAACGATATGA | 0.503
33 | TCTCGGAGGACACGAAGGTAAGAGCTTTCCAGAG | -0.386
34 | TCTATTAGTTAAAGGGCAACCGACGAGTCCGTTT | 1.46
35 | AAGACAGGGTCACTAGGCCAGAGTAGGTACGAAT | 3.9
36 | GCTGCTAGGTCAGGTTGGTCATCTAACGGGTACG | 1.25
37 | CGAACTAGGTCATCCAGGACAGTGTATACATTGA | 4.57
38 | CCTAGCAGGCCAGGGTCACTCTAGCATTTCGCTT | 2.45
39 | CTTACTGGGCCATTCAGAGGTCATTGATCATATG | 4.23
40 | TCTAGTTCGTCAAAGGTCACACACTCGAAATGCG | 5.77
